The whole screen tested about 330,000 compounds, of which about 1,700 (0.52%) were called active. Rule as the data show it: active = inhibition above about 50%; inactive = the rest. The sample as a whole holds a higher share of actives than the screen did.

The record followed here is PubChem BioAssay AID435003 (Sanford-Burnham Center for Chemical Genomics, 2010).

The nature of this assay: inhibitors of induced NF-kB luciferase reporter, primary screen, TCR NF-kB activation inhibitor project, cell-based, luminescence, uHTS (AID 435003). To be noted: Jurkat, PMA/ionomycin-induced NF-kB luciferase reporter, at 4 µM, stronger effect = higher value.
As for `Cc1ccc(S(=O)(=O)N(C)C2(C)CCS(=O)(=O)C2)cc1` (configuration not stated), the inhibition was 7.55% (inactive).
In the case of `CC(C)Oc1ccc(/C=N/NC(=O)c2nnn(-c3nonc3N)c2CN(C)C2CCCCC2)cc1`, the inhibition was -10.3% (inactive).
As for `C=CCOc1cccc(C2NC(=O)c3ccccc3O2)c1` (configuration not stated), the figure is 3.44% (inactive); as for `COc1cccc(/C=N/NC(=O)c2[nH]nc3c2CCc2ccccc2-3)c1O`, 60.8% (active).
As for `COc1ccc(C2=NN(c3nc4ccccc4s3)C(=O)C2)cc1`, the figure is -52% (inactive); as for `CCNC(=O)c1cccc(NC(=O)C2CC(=O)N(CCc3ccccc3)C2)c1` (configuration not stated), 8.87% (inactive).
In the case of `COCc1cc(C)nc(Nc2cc(C)ccc2C)c1C#N` it was 6.05% (inactive).
With `c1ccc(-n2cccc2)c(N2CCCCC2)c1`, the inhibition is 6.35% (inactive).
As for `CC(=O)Nc1ccc(NC(=O)C2CCCN(S(=O)(=O)c3ccc(Cl)cc3)C2)cc1` (configuration not stated), the figure is -4.31% (inactive); as for `COc1ccccc1N1CCN(C(=O)c2c(-c3c(Cl)cccc3Cl)noc2C)CC1`, -3.34% (inactive); as for `CC(C)CC[n+]1ccn(C2=C([O-])c3ccccc3C(=O)/C2=N\S(=O)(=O)c2ccccc2)c1`, 6.27% (inactive).
As for `CN=c1scc(-c2cc(OC)ccc2OC)n1/N=C/c1c(C)[nH]c2ccccc12`, the figure is -10.3% (inactive).
With `CN(c1ccccc1)S(=O)(=O)c1ccc(Cl)c(C(=O)OCC(=O)NCc2ccco2)c1`, the inhibition is -10.7% (inactive).
As for `COc1ccc(C(=O)N2CCN(c3ccc(C(C)=O)cc3F)CC2)cc1S(=O)(=O)NC1CC1`, the figure is -20.9% (inactive); as for `CC1=C(C(=O)NC2CC(C)(C)Cc3c2cnn3-c2ccc(C)cc2)OCCO1` (configuration not stated), 4.55% (inactive).
In the case of `N/C(=N\OC(=O)Cc1ccccc1[N+](=O)[O-])c1ccc(Br)cc1` it was 1.58% (inactive); in that of `CCCOc1ccccc1C1CC(=O)Nc2cc3c(cc21)OCO3` (configuration not stated), 58.3% (active); in that of `COc1cc(NS(=O)(=O)c2ccc3ccccc3c2)c2ncccc2c1`, 66% (active).
As for `Cc1ccsc1-c1nc(CSCC(=O)NCCN2CCCC2)c(C)o1`, the figure is -7.15% (inactive).
Regarding `CC1(C)CC(CCC(=O)Nc2ccccc2Cl)C(=O)O1` (configuration not stated), the inhibition was 5.25% (inactive).
As for `CCSC1=C(C#N)C(=O)n2c1cc1c2CCCC1`, the figure is 3.71% (inactive); as for `O=C(c1ccc(Cl)s1)N(Cc1nnc(-c2ccccc2Cl)o1)C1CC1`, -18.3% (inactive).
On to `CN(C)C(CNC(=O)c1ccc(S(=O)(=O)NCc2ccco2)cc1)c1ccccc1` (configuration not stated), for which the inhibition was -19.3% (inactive).
In the case of `CC1(C)CN(c2ccc(-c3ccnc4ncnn34)cc2)C1=O` it was -3.78% (inactive); in that of `CSc1nc2ccc(NC(=O)c3c(F)cccc3F)cc2s1`, -93.5% (inactive); in that of `CCc1nc(Nc2ccc(NC(C)=O)cc2)c2oc3ccccc3c2n1`, -24.7% (inactive).
In the case of `Cc1ccc(C)c(OCC(=O)NNC(=O)C2CCC2)c1` it was 0.404% (inactive); in that of `COc1ccc(CNC(=O)C2CCN(S(C)(=O)=O)CC2)cc1`, 11.1% (inactive); in that of `CN(Cc1ccccc1)C(=O)CCNC(=O)Cn1cnc2ccccc2c1=O`, -2.32% (inactive).
As for `COc1ccccc1NC(=O)C1=C(C)Nc2nc3ccccc3n2C1c1cccs1` (configuration not stated), the figure is 58.1% (active); as for `COC(=O)Cn1cnc2scc(-c3ccc(C)c(C)c3)c2c1=O`, 11.8% (inactive).
For the molecule `C[C@H](NC(=O)c1ccccc1Cl)C(=O)OCCOc1cccc(Cl)c1`, the inhibition was -1.51% (inactive).
As for `CC1Sc2ccc(S(=O)(=O)CCC(=O)NCc3ccccc3Cl)cc2NC1=O` (configuration not stated), the figure is 7.46% (inactive); as for `CCCCCCCCn1c2c(c(=N)c3c1CCC3)CCCC2`, 89.5% (active); as for `CC(=O)c1cc(-c2ccccc2)[nH]c1N1CCCC1`, 8.23% (inactive).
Turning to `NC1=NC2(CCCCC2)N(c2ccc(F)cc2F)C(N)=N1`, the inhibition is 2.27% (inactive).
`COC(=O)c1ccc(C(=O)Nc2cc(Cl)ccc2Cl)cc1NC(=O)c1ccccc1C`: the inhibition was -2.99% (inactive).
As for `CCCOc1ccc(C2NC(=O)NC(c3ccccc3)=C2C(C)=O)cc1OCC` (configuration not stated), the figure is 2.86% (inactive); as for `CSc1ccc(S(=O)(=O)Nc2cccc(F)c2)cc1`, -8.25% (inactive); as for `C/C(=N\NC(=O)c1ccoc1C)c1ccccc1O`, -29.9% (inactive).
For the molecule `O=C(NNC(=O)C1CCCC1)c1ccc(F)cc1`, the inhibition was -13.7% (inactive).
Regarding `COc1cc(/C=C/C(=O)Nc2ccc(OC)c(S(=O)(=O)N3CCOCC3)c2)ccc1OCC#N`, the inhibition was 6.61% (inactive).
In the case of `CC[C@]1(O)CC2CN(CCc3c([nH]c4ccccc34)[C@@](C(=O)OC)(c3cc4c(cc3OC)N(C=O)[C@H]3[C@@](O)(C(=O)OC)[C@H](OC(C)=O)[C@]5(CC)C=CCN6CC[C@]43[C@@H]65)C2)C1` (some centres not stated) it was 71.2% (active).
In the case of `O=C(COCc1cc(-c2ccc3c(c2)OCO3)on1)N1CCN(c2cccc(Cl)c2)CC1` it was 3.84% (inactive).
For `CCC(C)NC(=O)C1c2ccccc2C(=O)N1Cc1ccccc1` (configuration not stated), the inhibition is -0.632% (inactive).
In the case of `CCOc1ccccc1N1CCN(C(=O)COc2ccc3c(C)cc(=O)oc3c2)CC1` it was 26.6% (inactive); in that of `CCOc1ccc(N/C=C/C(=O)c2cc(OC)c(OC)c(OC)c2)cc1`, 44.3% (inactive).
As for `CC1(C)CC(N2CCN(C(c3ccccc3)c3ccccc3)CC2)=CC(=[N+]2CCCCC2)C1`, the figure is 83.2% (active); as for `CCOc1ccc2[nH]c3nc(SCC(=O)NC4CCCC4)nnc3c2c1`, 59% (active); as for `COc1ccccc1N1CCN(C(=O)c2cc(=O)c3cc(C)ccc3o2)CC1`, 19.9% (inactive).
`CCOC(=O)c1ccc(NC(=O)Cn2cnc3cc(C)c(C)cc32)cc1`: the inhibition is 66.1% (active).
For `N#Cc1c(NC(=O)c2ccc(N3CCOCC3)c([N+](=O)[O-])c2)sc2c1CCCC2`, the inhibition is -30% (inactive).
In the case of `CN(NC(=O)c1ccccc1F)c1nc(C(F)(F)F)nc2ccccc12` it was 35.5% (inactive); in that of `CCOC(=O)c1cc(-c2ccc(F)cc2)n(CC(=O)NCc2ccccn2)c1C`, -17.7% (inactive).
In the case of `CC(C)n1cnc2c(Nc3cccc(Cl)c3)nc(N(CCO)CCCO)nc21` it was -12% (inactive); in that of `COc1ccccc1-n1nnnc1S(=O)(=O)Cc1ccc(Cl)cc1`, 55.8% (active); in that of `CCc1sc(C(=O)N2CCN(CC(=O)Nc3cccc(F)c3)CC2)cc1C`, -11.7% (inactive).
For `COC(=O)c1sccc1NC(=S)Nc1ccc(C)cc1`, the inhibition is -16.1% (inactive).
Consider `CC(C)(C)NS(=O)(=O)CC12CCC(CC1=O)C2(C)C` (configuration not stated), for which the inhibition is -14% (inactive).
As for `CSc1ccc(NC(=O)N2CC(C)OC(C)C2)cc1` (configuration not stated), the figure is 21.7% (inactive); as for `COC(=O)Cc1[nH]n(-c2nc3ccccc3s2)c(=O)c1C(C)=Nc1ccc(OC)cc1`, 60.8% (active).
As for `Cc1ccc(F)cc1S(=O)(=O)Nc1cccc(C(=O)N2CCCC(C(N)=O)C2)c1` (configuration not stated), the figure is 12.4% (inactive); as for `N#CC1(C#N)C(C(=O)C23CC4CC(CC(C4)C2)C3)C12CCOCC2` (configuration not stated), 3.42% (inactive); as for `COC(=O)C1=NN(c2ccccc2)C2C(=O)N(c3ccccc3OC)C(=O)C12` (configuration not stated), 25.7% (inactive).
As for `COc1ccc2[nH]c(C(=O)N/N=C/c3cc(OC)c(OC)c(OC)c3)cc2c1`, the figure is 17.7% (inactive).
Regarding `CCCC(C(=O)NC1CCCC1)N(C(=O)Cn1nnc(-c2ccc(C)o2)n1)c1cccc(O)c1` (configuration not stated), the inhibition was 7.15% (inactive).
In the case of `COc1ccc(-c2c(NC(=O)c3ccco3)oc3ccc(Cl)cc3c2=O)cc1` it was -5.27% (inactive); in that of `Cc1ccc(OCCNC(=O)CN2C(=O)NC3(CCCC3)C2=O)cc1`, 7.61% (inactive); in that of `COc1cc([C@H](Cc2ccccc2)NC(C)=O)oc(=O)c1`, 8.38% (inactive).
On to `Cc1ccc2c(c1)N(CC(=O)NCCCN1CCCCC1)C(=O)c1cccnc1O2`, for which the inhibition was -8.41% (inactive).
As for `CCCNC(=O)OC[C@H]1O[C@H](CCO/N=C/[C@@H](NS(=O)(=O)c2ccc(C)cc2)[C@H](C)/C=C/CC(=O)OC)C=C[C@@H]1Oc1ccc(OC)cc1`, the figure is 8.93% (inactive).
As for `O=C(NC(Nc1nc2ccc([N+](=O)[O-])cc2s1)(C(F)(F)F)C(F)(F)F)c1ccccc1`, the inhibition was 72.3% (active).
For `COc1ccc(CC(=O)NCc2nnc(SCC(=O)Nc3nccs3)n2C)cc1`, the inhibition is -0.699% (inactive).
For the molecule `CC(C)c1ccc(-c2noc(C3CCCN(S(C)(=O)=O)C3)n2)cc1` (configuration not stated), the inhibition is -30.6% (inactive).
In the case of `O=C(/C=C/c1ccc([N+](=O)[O-])o1)NNC(=O)c1ccc(F)cc1` it was 75.6% (active); in that of `Cn1c2c(c(=O)n(C)c1=O)C(c1ccc(O)cc1)Nc1ccccc1O2` (configuration not stated), 3.73% (inactive).
As for `COC(=O)c1ccc(NC(=O)c2cc3c(CO)cnc(C)c3oc2=Nc2cccc(C(N)=O)c2)cc1`, the figure is -7.55% (inactive); as for `COc1ccccc1NC1=NC(c2ccc(Cl)cc2)N=C(N)N1` (configuration not stated), 60.9% (active).
As for `Cc1ccc(C(=O)OCC(=O)Nc2ccc(Cl)cn2)cc1S(=O)(=O)N1CCOCC1`, the figure is 3.39% (inactive); as for `CC(=O)Nc1nonc1-c1nc2ccccc2n1Cc1ccccn1`, -4.81% (inactive); as for `CCC(C)c1ccc(NC(=S)NCc2ccccn2)cc1` (configuration not stated), -14.5% (inactive).
In the case of `COc1ccc(NC(=O)C(CC(C)C)NS(=O)(=O)c2ccc3c(c2)CCN3C(C)=O)cc1OC` (configuration not stated), the inhibition was -14% (inactive).
Regarding `O=c1[nH]snc1-c1c(Cl)cccc1Cl`, the inhibition was 11.2% (inactive).
Take `CC(=O)c1ccc(N2CCN(C(=O)C3CCN(S(=O)(=O)c4ccc5c(c4)CC(C)N5C(=O)C4CC4)CC3)CC2)cc1` (configuration not stated): the inhibition is -3.75% (inactive).
As for `CC1CN(C2CCN(C(=O)COc3ccccc3)CC2)CC(C)O1` (configuration not stated), the figure is -5.33% (inactive); as for `CCOc1ccccc1NC(=O)Cn1nnc(C(=O)NCc2cccs2)c1N`, 65.8% (active).
Take `Clc1cccc(Cl)c1OCCOCCNCc1ccccc1`: the inhibition was 61.5% (active).
As for `Cc1ccc(-n2c(C)cc(/C=N/Nc3ccc([N+](=O)[O-])cn3)c2C)c(C)c1`, the inhibition is 15.1% (inactive).
As for `COc1ccccc1NC(=O)c1cc(Cl)nnc1Cl`, the figure is -0.0528% (inactive).
In the case of `O=C(O)CCCCCNc1ncnc2ccc(Br)cc12` it was 5.8% (inactive); in that of `Cc1cc(=O)oc2cc(OCC3CC(c4ccccc4Cl)=NO3)ccc12` (configuration not stated), 80.2% (active); in that of `COc1cc(CC(=O)Nc2nc(-c3ccc(F)c(F)c3)cs2)cc(OC)c1OC`, 49.7% (inactive).
